Test results reported in PubChem BioAssay (Tox21).
Inconclusive results are not listed. A call without a number means that no potency is given here. The source made the active and inactive calls. The call rests on the fitted dose curve; in most records, active means well fitted cell-killing curve with a large enough effect in the repeat runs; inconclusive means weak or mixed curves, or effect the other way; inactive means flat fitted curve, though single readings scatter.

Test: cAMP Responsive Elements (CRE) small molecule antagonists, cell-based qHTS assay: qHTS cell viability counter screen (AID 2060913); further: nearly all actives have a fitted effect of over 40% in size
Settings: CRE-bla HEK293T viability, CellTiter-Glo luminescence, 5 h; series mostly up to 92.4 µM
Excerpt: U.S. Tox21 Program National Center for Advancing Translational Sciences [NCATS] Division of Preclinical Innovation [DPI] U.S. Environmental Protection Agency [EPA] National Institutes of Environmental Health Sciences [NIEHS] National Toxicology Program [NTP] U.S. Food and Drug Administration [FDA] Tox21 Assay Overview: CREB (cyclic-AMP Responsive Element Binding Protein) is a cellular transcription factor. It binds to certain DNA sequences called cAMP Responsive Elements (CRE) and regulates the transcription of the genes. […] This cell line can be used to find agonists/antagonists of the cyclic AMP signaling pathway. The activation of the report gene under culture conditions can be detected by fluorescence intensity. This cell line has been used to screen the Tox21 10K compound library to identify agonists that induce oxidative stress. The cytotoxicity of the Tox21 compound library against the CRE-bla cell line was tested in parallel by measuring the cell viability using CellTiter-Glo assay (Promega, Madison, WI) in the same wells.
Tox21 Assay Protocol Summary: CRE-bla Hek 293T cells were suspended in assay medium (DMEM containing 10% dialyzed FBS, 0.1 mM NEAA, 1 mM sodium pyruvate and 25 mM HEPES) and dispensed at 2,000 cells/4 uL /well into 1536-well black wall/clear bottom plates using a Multidrop Combi (ThermoFisher Scientific, Waltham, MA) dispenser. After the assay plates were incubated at 37 C/5% CO2 for 18 hrs, 23 nL of compounds dissolved in DMSO, positive controls or DMSO only was transferred to the assay plate by a pintool workstation (Kalypsys, San Diego, CA), followed by addition of 1 uL of 1.25uM NKH477 (0.25 uM as final concentration) in assay medium using a Flying Reagent Dispenser (Aurora Discovery, San Diego, CA). The plates were incubated at 37 C and 5% CO2 for 3 hrs. Then 1 uL of LiveBLAzer B/G FRET substrate (Invitrogen, Carlsbad, CA) was added to each well using Bioraptr Flying Reagent Dispenser (FRD, Aurora Discovery, San Diego, CA). The plates were incubated at room temperature for 2 h, then fluorescence intensities were measured using an Envision plate reader (PerkinElmer, Shelton, CT) at Excitation 405nm, Emission 460nm and 530nm. The % activity was determined from the ratio of 460nm/530nm. For cell viability readout that measures cytotoxicity, 4 uL /well of CellTiter-Glo reagent was added into the assay plates using Bioraptr FRD. After 30 min incubation at room temperature, the luminescence intensity in the assay plates was measured using a ViewLux (PerkinElmer, Shelton, CT) plate reader.
Potency means the concentration at half of the fitted maximal effect.

Compound | Potency
Nc1ccc2c(O)cc(S(=O)(=O)O)cc2c1 | inactive
CCOCCOCCOCC | inactive
O=[N+]([O-])C(CO)(CO)CO | inactive
COC(=O)CC(C)CCC=C(C)C (stereo not given) | inactive
CC/C(=C(/c1ccc(O)cc1)c1ccc(OCCN(C)C)cc1)c1ccccc1 | 37.6 µM (active)
CCC1(c2ccccc2)C(=O)NCNC1=O | inactive
CO/N=C(/C(=O)N[C@@H]1C(=O)N2C(C(=O)O)=C(COC(N)=O)CS[C@H]12)c1ccco1 | inactive
Sc1nc2ccccc2s1 | inactive
C=C(C)C(=O)OCC[N+](C)(C)C | inactive
Cc1ccc(C(=O)c2ccccc2)cc1 | inactive
CC(C)(C)NC[C@H](O)COc1cccc2c1CCCC2=O | inactive
Cc1nc2n(c(=O)c1CCN1CCC(C(=O)c3ccc(F)cc3)CC1)CCS2 | inactive
CCCC1O[C@@H]2C[C@H]3[C@@H]4CCC5=CC(=O)C=C[C@]5(C)[C@H]4[C@@H](O)C[C@]3(C)[C@]2(C(=O)CO)O1 (stereo not given in full) | inactive
C=CC/C=C/C/C=C/C/C=C/C | inactive
CC(C)=O | inactive
CCCCCCCCC(CCCCCC)C(=O)O (stereo not given) | inactive
CCCC[P+](CCCC)(CCCC)CCCC | inactive
CCCC[P+](C)(CCCC)CCCC | inactive
CCCCOCCOCCO | inactive
NC(=O)/N=N/C(N)=O | inactive

Compound | Potency
C[n+]1ccn(Cc2ccccc2)c1 | inactive
CCc1ccc(Br)cc1 | inactive
COc1cc(O)c(C(=O)c2ccccc2)cc1S(=O)(=O)O | inactive
CCN(CC)C(=S)SSC(=S)N(CC)CC | inactive
CC/C=C\CCOC(=O)CCCCC | inactive
O=C(NS(=O)(=O)/C=C/c1cccs1)c1ccc(F)cc1Br | inactive
CCCCCC/C=C/C=O | inactive
Cc1cc(C(C)(C)C)c(O)c(C)c1CC1=NCCN1 | inactive
CC(C)(C)C(=O)C1C(=O)c2ccccc2C1=O | inactive
O=C(O)CCSCCC(=O)O | inactive
O=C(O)Cc1csc(-c2ccc(Cl)cc2)n1 | inactive
Nc1cc(Cl)cc(S(=O)(=O)O)c1O | inactive
Cc1ccc(C(C)(C)O)cc1 | inactive
Clc1ccc(Cn2c(CN3CCCC3)nc3ccccc32)cc1 | inactive
Nc1ccc2cc(S(=O)(=O)O)cc(O)c2c1N=Nc1ccccc1C(F)(F)F | inactive
O=C1CCCCCO1 | inactive
CC(=O)OC1CCCCC1C(C)(C)C (stereo not given) | inactive
CSc1ccc(C=O)cc1 | inactive
CC1(C)C(=O)C(C)(C)C1=O | inactive
CCC[C@@H]1C[C@@H](C(=O)N[C@@H]([C@H]2O[C@H](SC)[C@H](O)[C@@H](O)[C@H]2O)[C@@H](C)O)N(C)C1 | inactive
